# In the library only some 6% were active in any assay of this set; here they are far more common.
# DRD3 agonist: qHTS of D3 Dopamine Receptor Agonist: qHTS; D(3) dopamine receptor (Homo sapiens), P35462; D3R DiscoveRx beta-arrestin cells, luminescence, 90 min; max activation, %; 410,000 tested, 0.58% active; AID 652048, 2013; in the data active means max activation above about 30%; further: 0% is about no effect
# Target sequence (P35462 whole entry, looked up): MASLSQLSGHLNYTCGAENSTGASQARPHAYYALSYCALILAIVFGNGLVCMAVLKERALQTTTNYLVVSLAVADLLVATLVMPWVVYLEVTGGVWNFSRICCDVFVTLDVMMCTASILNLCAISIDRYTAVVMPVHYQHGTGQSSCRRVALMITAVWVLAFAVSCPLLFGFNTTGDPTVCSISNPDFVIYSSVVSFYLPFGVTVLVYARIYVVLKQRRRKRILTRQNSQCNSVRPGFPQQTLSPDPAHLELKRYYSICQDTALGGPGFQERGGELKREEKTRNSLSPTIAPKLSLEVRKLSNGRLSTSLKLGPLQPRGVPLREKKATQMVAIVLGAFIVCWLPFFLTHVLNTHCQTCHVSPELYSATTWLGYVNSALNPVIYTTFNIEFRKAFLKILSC
#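 Cells at 1500/well, incubated overnight, then treated with pinned compounds (dopamine as control) for 90 min at 37 degrees C. DiscoveRx reagent added for 30 - 60 minutes at room temperature; luminescence read.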
# D1 ag: Allosteric Agonists of the Human D1 Dopamine Receptor: qHTS; 360,000 tested, 1% active; HEK293 T-REx D1 cells, calcium flux, agonist mode; D(1A) dopamine receptor (Homo sapiens), P21728; activation, % at 2 µM; in the data active means activation above about 30%; further: 0% is about no effect
#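 Tetracycline-induced HEK293 TREx D1 cells, force-coupled to calcium signalling, were dye-loaded with a no-wash calcium kit. Compound was pin-added after a 10 s baseline. Fluorescence was read kinetically at 1 cycle/s for 180 s, with calcium rises flagged as agonism.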
# D1 antag: Antagonist of Human D 1 Dopamine Receptor: qHTS; 360,000 tested, 3.2% active; activity change, negative = inhibition, % at 10 µM; D(1A) dopamine receptor (Homo sapiens), P21728; AID 504652, 2011; HEK293 TREx D1 cells, calcium flux, dopamine EC80; hits give low values; in the data active means activity change below about -30%; further: on the % scale 0 is the no-effect control and ±100 the full control effect
#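 Tetracycline-induced HEK293 T-REx cells with force-coupled D1 receptor were loaded with a no-wash calcium dye. Compound was added after a 10 s baseline and read kinetically for 180 s; EC80 dopamine was then added and calcium flux followed another 180 s.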
# D1 potentiator: Potentiators of Human D1 Dopamine Receptor: qHTS | D(1A) dopamine receptor (Homo sapiens), P21728 | HEK293 TREx D1 cells, calcium flux, dopamine EC20 potentiation | potentiation, % at 10 µM | 360,000 tested, 0.036% active; in the data active means potentiation above about 30%; further: 0% is about no effect
# DRD3 antagonist: qHTS of D3 Dopamine Receptor Antagonist: qHTS; D3R cells, DiscoveRx beta-arrestin luminescence, antagonist mode; hits give low values; max response, negative = inhibition, %; D(3) dopamine receptor (Homo sapiens), P35462; 360,000 tested, 2.5% active; in the data active means max response below about -50%; inconclusive means no clear call, values can overlap the other calls; further: on the % scale 0 is the no-effect control and ±100 the full control effect
#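 Cells plated overnight at 1500 cells/well, then exposed to library compounds with dopamine controls for 90 minutes at 37 degrees C. DiscoveRx reagent added for 30–60 minutes at room temperature; luminescence read, quantitative HTS format.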
# Active calls of the source: *; ? = inconclusive; / = not tested or not shown.
SMILES,DRD3 agonist,D1 ag,D1 antag,D1 potentiator,DRD3 antagonist
OCC(O)COc1ccc(Cl)cc1 (centres undefined),5,/,/,/,/
O=C(NCCN1CCC(n2c(=O)[nH]c3ccccc32)CC1)c1ccncc1,-16,/,/,/,-107*
O=C1COc2ccc(C(=O)COC(=O)Cc3c(F)cccc3Cl)cc2N1,-4,12,-31*,1,-5
CCCc1cc(=O)[nH]c2nnc(SCC(=O)N3CC(C)OC(C)C3)n12 (centres undefined),6,3,-65*,-2,13
COc1ccc(N2CC(NC(=O)c3cccs3)CC2=O)cc1OC (centres undefined),1,2,/,4,/
COc1cccc(COC(=O)C2CCN(S(=O)(=O)c3ccc(C)cc3)CC2)c1OC,6,10,-38*,1,-7
C[C@@H](CN1CCC(Cc2ccccc2)CC1)[C@@H](O)c1ccc(O)cc1,0,7,-33*,-6,-12
CCOC(=O)c1c(C)[nH]c(C)c1S(=O)(=O)N1CCC(C(=O)NCc2ccccc2)CC1,6,0,-22,-4,/
O=C(Nc1nccs1)c1cn(-c2ccccc2)nc1-c1ccncc1,3,-2,/,-4,6
COc1ccc(CN(Cc2ccco2)C(=O)COc2ccc(Cl)cc2C)cc1,3,15,-9,-1,/
Cc1ccc2c(c1)-c1c(ssc1=S)C(C)(C)N2C(=O)CSc1nncn1C,-2,1,13,-1,-6
Cc1ccc(S(=O)(=O)c2nnn3c2nc(N2CCCC2)c2sccc23)cc1,-12,1,-3,-3,/
Cc1cc(C)c(NC(=O)COC(=O)C2=COCCO2)c(C)c1,-7,/,/,/,12
O=c1cc(-c2ccccc2)n(S(=O)(=O)c2ccc3ccccc3c2)o1,-5,/,/,/,-77*
Cc1cc(OCCN2CCOCC2)ccc1[N+](=O)[O-],-5,3,-13,-1,-10
Cc1cc(/C=C2\SC(=O)NC2=O)c(C)n1-c1ccc(N(C)C)cc1,3,-3,-52*,-10,-5
Cc1cc(C)c(NC(=O)C(C)N2CCCCCC2)c(C)c1 (centres undefined),-2,8,1,2,21
O=C(/C=C/c1ccc(Cl)cc1)Nc1ccc(CN2CCOCC2)cc1,13,14,-19,-6,-21
Cc1ccc(NC(=O)CCC(=O)c2cc(C)sc2C)nc1,-4,5,2,1,9
COc1cc(OC)c2c(-c3ccccc3)cc(=O)oc2c1C(CC(=O)N1CCOCC1)c1ccc(N(C)C)cc1 (centres undefined),5,1,-8,-9,2
COc1cccc(NC(=O)CN(C)C(=O)c2ccc(Cl)c(S(=O)(=O)N3CCCCCC3)c2)c1,-15,4,3,6,-7
CCOC(=O)Cc1ccc(NC(=O)Nc2cccc(OCc3cc(=O)n4cc(C)ccc4n3)c2)cc1,5,1,7,0,/
CCOC(=O)c1c(C)n(C)c2ccc(OC)c(NC(=O)CN3CCSCC3)c12,0,1,6,2,-21
COc1ccc(NS(=O)(=O)c2cccc(NC(=O)c3cnccn3)c2)cc1Br,4,7,-31*,-3,-8
COc1cc(CNCc2ccccn2)ccc1OCc1ccc(Cl)cc1Cl,-11,22,-11,-1,-67*
SMILES,DRD3 agonist,D1 ag,D1 antag,D1 potentiator,DRD3 antagonist
CCN(CC)CCOC(=O)C(c1ccccc1)C1CCCCC1 (centres undefined),-84,/,/,/,-89*
CN(CC(=O)Nc1cccc(F)c1)C(=O)c1ccc(-n2cncn2)c([N+](=O)[O-])c1,6,-1,-40*,-6,5
Cc1ccc2c(c1)[nH]c1c(=O)n(CCC3=CCCCC3)cnc12,/,1,-32*,-6,/
Cc1cc(C(=O)N2CC=C(c3ccccc3)CC2)c2ccccc2n1,-5,2,-41*,-3,7
COc1ccc(/C(O)=C/c2nc3ccccc3n(-c3ccccc3)c2=O)cc1,11,39*,-7,-2,-18
CCCn1c(SCC(=O)Nc2nnc(CC)s2)nc2c1c(=O)n(C)c(=O)n2C,/,1,3,5,/
CCCCCCn1c2c(c(=N)c3c1CCC3)CCC2,-6,-2,14,4,-19
CSc1cccc(NC(N)=O)c1,6,2,-19,-8,6
CCN(c1ccc(N=Cc2c(O)n(Cc3ccc(OC)cc3)c(=O)c3ccccc23)cc1)C(C)C,-2,57*,-1,5,-11
Cc1c(C(=O)N2CC(C)OC(C)C2)oc2ccccc12 (centres undefined),-1,2,-9,2,-72*
CCc1ccccc1NC(=O)CN1C(=O)c2cccnc2Oc2ccc(Cl)cc21,-9,1,-36*,-3,/
Cc1nn(CC(=O)NCc2ccccc2F)c(C)c1[N+](=O)[O-],-9,2,-12,-2,0
Cc1ccc(-c2cnc(N)n2C)cc1C,4,3,2,-4,-101*
Cc1cc(=O)n(CCCc2ccccc2)[nH]1,-6,-1,-20,-7,-67*
CCOc1ccc(C(=O)/C=C/c2cc(OC)c(OC)c(OC)c2)cc1,5,1,-49*,-3,-7
O=C(NCCCN1CCN(Cc2ccccc2Cl)CC1)Nc1ccccc1,-12,3,-21,4,0
CCCCN(C)CCNC(=O)c1c(C)oc2ncnc(N3CCOCC3)c12,7,1,-7,2,/
CCCS(=O)(=O)NC(=O)C1(C)CCCN(C(=O)CSc2ccccc2)C1 (centres undefined),6,/,/,/,-4
CCc1ccc(NC(=O)CN(c2ccc(OC)cc2)S(=O)(=O)c2c(C)nn(C)c2C)cc1,-1,3,4,-9,0
Cc1ccccc1C(=O)Nc1ccnn1C1CCN(Cc2c(C)n(C)c3ccccc23)CC1,-19,12,-34*,-3,?
Cc1cc(C(=O)Cn2nnc3ccccc3c2=O)c(C)n1-c1ccccc1F,5,3,-53*,25,-30
CCc1ccc(NC(=O)N2CCOc3ccc(Cl)cc32)cc1,-11,3,-2,-2,/

# Screening results: PubChem BioAssay, National Center for Advancing Translational Sciences (NCATS)
